Laboratory results reported in PubChem BioAssay (Tox21).
Results filed as inconclusive are left out. Activity calls are given as the source filed them. Unless noted, calls follow the shape of the dose curve; as a rule, active = well fitted curve in the direction sought with a large enough effect in the repeat runs; inconclusive = weak or mixed curves; inactive = flat fitted curve, though single readings scatter.

Tests used:
[1] = qHTS assay to test for compound auto fluorescence at 535 nm (green) in HEK293 cells (AID 720680)
[2] = qHTS assay to test for compound auto fluorescence at 535 nm (green) in HEK293 cell free culture (AID 720682)
How it was run: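 Intrinsic compound fluorescence is measured in culture medium containing 10% FBS, with excitation at 485 nm and detection at 535 nm, referenced to fluorescein.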

[3] = qHTS assay to test for compound auto fluorescence at 590 nm (red) in HEK293 cell free culture (AID 720683)
How it was run: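 Red-channel autofluorescence of compounds in culture medium (DMEM, 10% FBS), no cells, measured at 540/590 nm. Rose Bengal sodium is the reference fluorophore for equivalence.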

[4] = qHTS assay to test for compound auto fluorescence at 590 nm (red) in HepG2 cell free culture (AID 720684)
How it was run: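 Plate contents were MEM with 10% FBS plus test compound or DMSO, no cells. Fluorescence was recorded with 540 nm excitation and 590 nm emission.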

[5] = qHTS assay to test for compound auto fluorescence at 460 nm (blue) in HepG2 cell free culture (AID 720685)
How it was run: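 Compound (23 nL) or DMSO pinned into cell-free MEM with 10% FBS; blue fluorescence read at 405/460 nm excitation/emission, expressed as auto-fluorescence equivalency to triamterene.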

[6] = qHTS assay to test for compound auto fluorescence at 535 nm (green) in HepG2 cell free culture (AID 720686)
[7] = qHTS assay to test for compound auto fluorescence at 460 nm (blue) in HepG2 cells (AID 720687)
How it was run: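 Blue-channel autofluorescence (Ex/Em 405/460 nm, triamterene-equivalent) was measured after 1 hr compound exposure at 37 C, 5% CO2. Cells were HepG2, plated overnight at 37 C in MEM plus 10% FBS.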

[8] = molecular target: Glucocorticoid receptor (Homo sapiens) (UniProt P04150); assay: qHTS assay to identify small molecule agonists of the glucocorticoid receptor (GR) signaling pathway (AID 720691; active = well fitted activation curve with a large enough effect in the signal ratio in the repeat runs, not every such curve was filed as active; the % refers to the signal ratio)
How it was run: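 qHTS in GR-bla HeLa cells: 4 h settling at 37 C/5% CO2, 18 h compound incubation at 37 C, 2 h LiveBLAzer B/G FRET substrate at room temperature, fluorescence intensity measured.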

[9] = molecular target: Glucocorticoid receptor (Homo sapiens) (UniProt P04150); assay: qHTS assay to identify small molecule antagonists of the glucocorticoid receptor (GR) signaling pathway (AID 720692; active = well fitted inhibition curve with a large enough effect in the signal ratio in the repeat runs, not every such curve was filed as active; the % refers to the signal ratio)
How it was run: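 Inhibition of glucocorticoid signalling is measured in HeLa cells with a GRE-controlled beta-lactamase reporter; cells are co-treated with compound and 5 nM dexamethasone (final) for 18 h before FRET substrate readout.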

Measured: Potency

Chain of Glucocorticoid receptor (Homo sapiens) (P04150 whole entry, looked up): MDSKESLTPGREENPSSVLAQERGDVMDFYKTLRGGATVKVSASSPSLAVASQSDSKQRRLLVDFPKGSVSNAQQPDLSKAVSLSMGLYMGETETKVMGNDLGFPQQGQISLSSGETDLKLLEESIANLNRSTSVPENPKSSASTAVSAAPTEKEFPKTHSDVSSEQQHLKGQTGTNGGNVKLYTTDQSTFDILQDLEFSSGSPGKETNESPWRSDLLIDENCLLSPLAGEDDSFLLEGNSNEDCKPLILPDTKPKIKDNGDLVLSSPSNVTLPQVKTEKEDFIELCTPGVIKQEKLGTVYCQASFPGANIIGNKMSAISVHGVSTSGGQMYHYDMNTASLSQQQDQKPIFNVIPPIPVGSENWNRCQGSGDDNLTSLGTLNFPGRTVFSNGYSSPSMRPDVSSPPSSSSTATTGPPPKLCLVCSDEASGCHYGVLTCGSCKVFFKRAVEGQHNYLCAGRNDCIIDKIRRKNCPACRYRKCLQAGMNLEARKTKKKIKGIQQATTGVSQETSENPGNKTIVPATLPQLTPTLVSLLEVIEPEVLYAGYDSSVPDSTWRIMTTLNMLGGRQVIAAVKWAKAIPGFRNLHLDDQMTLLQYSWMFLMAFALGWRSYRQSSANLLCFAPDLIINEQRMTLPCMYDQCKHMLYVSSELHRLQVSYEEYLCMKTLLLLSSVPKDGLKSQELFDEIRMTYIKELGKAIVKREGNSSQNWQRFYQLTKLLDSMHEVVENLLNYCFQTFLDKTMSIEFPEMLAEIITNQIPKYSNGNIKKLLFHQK

CNC(=O)O/N=C/C(C)(C)S(C)=O (configuration not stated)
inactive: all assays above

CNc1cnn(-c2cccc(C(F)(F)F)c2)c(=O)c1Cl
inactive: all assays above

CCOC(=O)CC(SP(=O)(OC)OC)C(=O)OCC (configuration not stated)
inactive: all assays above

O=C(O)C1C(C(=O)O)C2(Cl)C(Cl)=C(Cl)C1(Cl)C2(Cl)Cl (configuration not stated)
inactive: all assays above

C=CC#N
inactive: all assays above

CN1C(=O)CCS(=O)(=O)C1c1ccc(Cl)cc1 (configuration not stated)
inactive: all assays above

CC(C)CCCCCCOC(=O)c1ccccc1C(=O)OCCCCCCC(C)C
inactive: all assays above

COP(=S)(OC)SCN1C(=O)c2ccccc2C1=O
inactive: all assays above

CC(=O)C1CCOC1=O (configuration not stated)
inactive: all assays above

CCCCCCCCCCCCCCCCCC(=O)O
not listed: [8] | [9]
inactive: all other assays above

COS(=O)(=O)OC
inactive: all assays above

Cl[C@H]1OCCO[C@@H]1Cl
not listed: [9]
inactive: all other assays above

FC(F)(F)c1ccc(Cl)cc1
inactive: all assays above

COc1nc(NC(C)C)nc(NC(C)C)n1
inactive: all assays above

CCOP(=S)(OCC)Oc1ccc([N+](=O)[O-])cc1
inactive: all assays above

OCC(O)CCl (configuration not stated)
inactive: all assays above

Clc1cnc(Oc2ccc(Oc3ncc(Cl)cc3Cl)cc2)c(Cl)c1
inactive: all assays above

O=C/C=C/c1ccccc1
inactive: all assays above

CC(=O)/C=C/c1ccccc1
inactive: all assays above

COc1cc(-c2ccc(N)c(OC)c2)ccc1N
not listed: [8] | [9]
inactive: all other assays above

CN(C)CCC#N
inactive: all assays above

O=C(O)C(Br)Br
inactive: all assays above

C[C@H]1C(=O)O[C@@H]2CCN3CC=C(COC(=O)[C@](C)(O)[C@]1(C)O)[C@H]23
inactive: all assays above
